{"source": "PubChem BioAssay (Tox21)", "note": "Inconclusive results are not listed. Entries that show only a call come without a potency. Values without a mark were called inactive. Activity calls are given as the source filed them. The call rests on the fitted dose curve; in most records, active means well fitted inhibition curve with a large enough effect in the signal ratio in the repeat runs (not every such curve was filed as active); inconclusive means weak or mixed curves; inactive means flat fitted curve, though single readings scatter; the % refers to the signal ratio. Potency means the concentration at half of the fitted maximal effect."}
{"target": "Progesterone receptor (Homo sapiens) (UniProt P06401)", "sequence (P06401 whole entry, looked up)": "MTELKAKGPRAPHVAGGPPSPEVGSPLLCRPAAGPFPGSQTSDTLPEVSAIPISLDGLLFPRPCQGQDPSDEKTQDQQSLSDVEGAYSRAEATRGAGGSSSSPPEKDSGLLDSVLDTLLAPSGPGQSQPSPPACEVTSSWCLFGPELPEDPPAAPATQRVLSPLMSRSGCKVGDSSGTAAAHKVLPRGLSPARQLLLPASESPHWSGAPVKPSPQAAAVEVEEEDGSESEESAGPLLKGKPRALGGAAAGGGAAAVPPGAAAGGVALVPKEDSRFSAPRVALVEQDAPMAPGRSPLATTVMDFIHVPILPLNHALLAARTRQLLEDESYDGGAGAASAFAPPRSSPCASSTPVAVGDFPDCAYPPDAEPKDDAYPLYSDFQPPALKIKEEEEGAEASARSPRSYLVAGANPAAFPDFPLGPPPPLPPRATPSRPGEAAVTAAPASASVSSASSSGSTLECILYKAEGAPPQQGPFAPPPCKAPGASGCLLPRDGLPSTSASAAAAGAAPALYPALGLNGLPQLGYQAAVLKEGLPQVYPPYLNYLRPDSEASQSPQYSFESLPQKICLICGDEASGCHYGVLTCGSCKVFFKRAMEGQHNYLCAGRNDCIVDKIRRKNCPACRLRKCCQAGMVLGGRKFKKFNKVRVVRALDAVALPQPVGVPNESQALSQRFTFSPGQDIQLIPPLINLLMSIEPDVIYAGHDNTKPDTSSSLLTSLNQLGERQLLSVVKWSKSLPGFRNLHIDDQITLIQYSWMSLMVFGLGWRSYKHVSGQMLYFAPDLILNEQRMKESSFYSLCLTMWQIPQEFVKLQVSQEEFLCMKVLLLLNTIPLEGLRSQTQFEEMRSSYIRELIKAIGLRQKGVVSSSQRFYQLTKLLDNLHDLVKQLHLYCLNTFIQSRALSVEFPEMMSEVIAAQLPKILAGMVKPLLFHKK", "experiment": "qHTS assay to identify small molecule antagonists of the progesterone receptor (PR) signaling pathway (AID 1346795)", "conditions": "PR-UAS-bla HEK293T, beta-lactamase FRET ratio, 16 h; series mostly up to 92.4 µM", "from_the_text": "National Center for Advancing Translational Sciences [NCATS]\nNIH Chemical Genomics Center [NCGC]\nU.S. Environmental Protection Agency [EPA]\nNational Institutes of Environmental Health Sciences [NIEHS]\nNational Toxicology Program [NTP]\nU.S. Food and Drug Administration [FDA]\nProgesterone receptor (PR), a nuclear hormone receptor, plays an important role in development, metabolic homeostasis and reproduction. […] Endocrine disrupting chemicals (EDCs) and their interactions with steroid hormone receptors like PR causes disruption of normal endocrine function. To identify the compounds that inhibit PR signaling, a PR-UAS-bla GripTite cell line i.e. PR-UAS-bla HEK293T (Invitrogen, Carlsbad, CA, USA) containing a beta-lactamase reporter gene under the control of an Upstream Activator Sequence (UAS) was used to screen Tox21 10K compound library.\nTox21 Assay Protocol Summary:\nPR-UAS-bla HEK293T cells were dispensed at 3,000 cells/4 uL of assay medium containing 2% charcoal stripped FBS per well into black wall/clear-bottom 1536-well plates using a Multidrop Combi (ThermoFisher Scientific, Waltham, MA) dispenser. After the assay plates were incubated at a 37C and 5% CO2 for 6 hr, 23 nL of compounds dissolved in DMSO, positive controls or DMSO only was transferred to the assay plate by a Pintool station (Kalypsys, San Diego, CA), followed by addition of 1 uL (1nM as final concentration) of Promegestone (R5020) in assay medium using a BioRAPTR FRD (Flying Reagent Dispenser, Aurora Discovery, San Diego, CA). The plates were incubated at 37C and 5% CO2 for 16 hr. Then 1 uL of LiveBLAzer B/G FRET substrate was added using a FRD. After the plates were incubated at room temperature for 2 hours, fluorescence intensity was measured by an Envision plate reader (PerkinElmer, Shelton, CT)."}
{"molecule": "CCOc1ccc([N+](=O)[O-])cc1", "Potency": "27.7 µM (active)"}
{"molecule": "Cc1ccc(C=O)cc1", "Potency": "inactive"}
{"molecule": "C=CC(C)(C)O", "Potency": "inactive"}
{"molecule": "Cc1ccc2n[nH]nc2c1", "Potency": "inactive"}
{"molecule": "NCc1cccc(C2CCN(C(=O)c3ccc(C#Cc4ccccc4F)o3)CC2)c1", "Potency": "68.6 µM (active)"}
{"molecule": "Nc1ccc2c(S(=O)(=O)O)cccc2c1S(=O)(=O)O", "Potency": "inactive"}
{"molecule": "CCCCC/C=C\\C=C\\C(=O)OCC", "Potency": "inactive"}
{"molecule": "O=[N+]([O-])c1ccc(CO)cc1", "Potency": "inactive"}
{"molecule": "CC/C=C\\C/C=C\\C/C=C\\CCCCCCCC(=O)OC", "Potency": "inactive"}
{"molecule": "O=c1cc[nH]cc1", "Potency": "inactive"}
{"molecule": "CCOC(=O)C1=NN(c2ccc(Cl)cc2Cl)C(C)(C(=O)OCC)C1", "note": "(stereo not given)", "Potency": "27.3 µM (active)"}
{"molecule": "C/C(=N\\[Si](C)(C)C)O[Si](C)(C)C", "Potency": "inactive"}
{"molecule": "CCc1cccc(CC)c1", "Potency": "inactive"}
{"molecule": "Nc1cccnc1N", "Potency": "inactive"}
{"molecule": "CCc1cccc(C)c1N(C(=O)CS(=O)(=O)O)C(C)COC", "note": "(stereo not given)", "Potency": "inactive"}
{"molecule": "CC(c1cc(C(C)(C)C)cc(C(C)(C)C)c1O)c1cc(C(C)(C)C)cc(C(C)(C)C)c1O", "Potency": "inactive"}
{"molecule": "CC(C)(C)C1=CC(=O)C(C(C)(C)C)=CC1=O", "Potency": "inactive"}
{"molecule": "O=C(Nc1ccccc1)c1cc(Cl)ccc1O", "Potency": "24.3 µM (active)"}
{"molecule": "CN1CCN(C)CC1", "Potency": "inactive"}
{"molecule": "C/C=C/C(=O)C1=C(C)C=CCC1(C)C", "Potency": "inactive"}
{"molecule": "O=C(CCCCCCCCc1cccnc1)N1CCC(C=C(c2ccccc2)c2ccccc2)CC1", "Potency": "21.7 µM (active)"}
{"molecule": "O=S(=O)(c1ccc(OCc2ccccc2)cc1)c1ccccc1O", "Potency": "48.6 µM (active)"}
{"molecule": "C=C(C)CCO", "Potency": "inactive"}
{"molecule": "CCCCCCCCCC[N+](C)(CCCCCCCCCC)CCC[Si](OC)(OC)OC", "Potency": "inactive"}
{"molecule": "C=CC(=O)O[C@H]1C[C@@H]2CC[C@@]1(C)C2(C)C", "Potency": "inactive"}
{"molecule": "O=[N+]([O-])c1ccc(O)c2ncccc12", "Potency": "0.531 µM (active)"}
{"molecule": "CCCCCCCCCCCC(=O)Cl", "Potency": "inactive"}
{"molecule": "CCC(=O)OC/C=C(\\C)CCC=C(C)C", "Potency": "inactive"}
{"molecule": "Cn1c(=O)[nH]c2ncn(C)c2c1=O", "Potency": "inactive"}
{"molecule": "O=C(Cl)c1ccc(Cl)cc1Cl", "Potency": "inactive"}
{"molecule": "CCCCNc1ccc(NCCCC)c2c1C(=O)c1ccccc1C2=O", "activity change, negative = inhibition": "12.4% [at 18.9 µM]"}
{"molecule": "CC(C)(c1ccc(Oc2ccc(N)cc2)cc1)c1ccc(Oc2ccc(N)cc2)cc1", "Potency": "27.3 µM (active)"}
{"molecule": "O=C1CCC(=O)N1", "Potency": "inactive"}
{"molecule": "C=CC(=O)OCC(Br)CBr", "note": "(stereo not given)", "Potency": "inactive"}
{"molecule": "CC1(C)[C@H](C(=O)OCc2cccc(Oc3ccccc3)c2)[C@@H]1C=C(Cl)Cl", "Potency": "inactive"}
{"molecule": "[Cl][Sc]([Cl])[Cl]", "Potency": "inactive"}
{"molecule": "COc1cc(OC)nc(NC(=O)NS(=O)(=O)Nc2ccccc2C(=O)N(C)C)n1", "Potency": "inactive"}
{"molecule": "CCc1c(C)cc(N)c(CC)c1N", "Potency": "inactive"}
{"molecule": "O=C(c1ccccc1)c1ccc(Cl)cc1", "Potency": "inactive"}
{"molecule": "C=C[Si](C)(C)Cl", "activity change, negative = inhibition": "4.87% [at 8.39 µM]"}
